Screening data: PubChem, National Center for Advancing Translational Sciences (NCATS)
Rows were chosen to be rich in hits. Some 1.3% of all compounds tested hit in one or more screens of this group.
AMA1 RON2 block – qHTS for Inhibitors of AMA1-RON; Towards Development of Antimalarial Drug Lead: Primary Screen; AID 720542, 2013; AlphaScreen AMA1-biotinylated RON2 peptide binding; Potency, µM (titrated, usually from 58.2 µM), without a hit: at the highest dose activity change, negative = inhibition, hits mostly inhibitors; 0.2% of 360,000 active;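 note: 0% = vehicle wells and -100% = peptide control; nearly all actives have a fitted effect of over 45% in size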
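AMA1 (3D7) with his tag at 25 nM final met compounds first, then biotinylated RON2 peptide at 25 nM; detection used donor plus acceptor beads, 10 µg/mL apiece, read by AlphaScreen after 30 min at room temperature.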
RE007 growth inh – qHTS Assay for Inhibitors of the HIV-1 protein Vpr; S. pombe RE007 Vpr strain, BacTiter-Glo ATP luminescence, 24 h; Potency, µM (top dose mostly 92.2 µM), inactives show at the highest dose activity change, negative = less growth, hits mostly inhibitors; 0.21% of 360,000 active; AID 651644, 2012; active = well fitted falling curve with a large enough effect; inconclusive = small, poorly fitted or top-dose-only effect; inactive = no such curve, though single readings can be large or run the other way; note: nearly all actives have a fitted effect of over 50% in size
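Fission yeast strain RE007, carrying one chromosomally integrated HIV-1 vpr copy, was seeded at OD 0.01 in PMG+AL medium with 23 nL pinned compound. After 24 h at 30 °C and 99% humidity, viability was read by BacTiter-Glo luminescence.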
TbPYK inhibitor – qHTS of Trypanosoma Brucei Inhibitors. pyruvate kinase (Trypanosoma brucei), Q57TT1. TbPYK enzyme, Kinase-Glo Plus ATP luminescence, 45 min. Potency, µM (doses to about 76.8 µM), for inactives: at the top dose activity, negative = inhibition, hits mostly inhibitors. 0.12% of 410,000 active. AID 624173, 2012; note: nearly all actives have a fitted effect of over 50% in size
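Enzyme and substrate buffer are dispensed first and compound is pin-transferred. ADP at 130 uM final then starts the reaction, which runs 45 min at room temperature. Detection reagent is added for 10 min before luminescence is imaged.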
LmPK inhibitor – qHTS Assay for Inhibitors of Leishmania Mexicana Pyruvate Kinase (LmPK); Q27686; purified LmPK, Kinase-Glo ATP luminescence, 1 h; Potency, µM (top dose mostly 57.5 µM), for inactives: at the highest dose activity change, negative = inhibition, usual class: inhibitors; 0.37% of 290,000 active; AID 1721, 2009
Target sequence (Q27686 whole entry, looked up): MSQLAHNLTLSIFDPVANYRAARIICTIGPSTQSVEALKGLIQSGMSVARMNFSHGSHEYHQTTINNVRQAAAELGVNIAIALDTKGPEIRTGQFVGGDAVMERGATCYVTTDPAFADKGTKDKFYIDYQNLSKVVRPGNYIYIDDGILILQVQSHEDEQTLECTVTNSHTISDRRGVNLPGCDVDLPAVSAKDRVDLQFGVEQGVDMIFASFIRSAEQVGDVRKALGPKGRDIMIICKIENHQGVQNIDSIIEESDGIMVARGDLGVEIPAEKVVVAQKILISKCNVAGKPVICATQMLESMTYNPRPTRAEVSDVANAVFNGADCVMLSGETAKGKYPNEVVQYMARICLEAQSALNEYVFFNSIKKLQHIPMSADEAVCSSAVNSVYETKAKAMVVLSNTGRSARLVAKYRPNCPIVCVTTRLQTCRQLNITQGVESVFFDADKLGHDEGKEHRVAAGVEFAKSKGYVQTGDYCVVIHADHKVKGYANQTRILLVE
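In 50 mM imidazole pH 7.2 with 7 mM MgCl2, LmPK (0.1 nM) turned over PEP (0.5 mM) and ADP (0.1 mM) for 1 h at room temperature. Luciferase read-out of ATP.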
Vaccinia Venus – qHTS for Stage-Specific Inhibitors of Vaccinia Orthopoxvirus: Venus Reporter Primary qHTS | Potency, µM (doses to about 36.5 µM), without a hit: at the top dose activity change, negative = inhibition, hits mostly inhibitors | 0.46% of 330,000 active | AID 720580, 2013 | Vaccinia virus Venus reporter expression, fluorescence; calls by dose curve; tested in A549 cells; note: nearly all actives have a fitted effect of over 30% in size
Vaccinia mCherry – qHTS for Stage-Specific Inhibitors of Vaccinia Orthopoxvirus: mCherry Reporter Primary qHTS | Vaccinia virus mCherry reporter infection, fluorescence | Potency, µM (top dose mostly 36.5 µM), inactives show top-dose activity change, negative = inhibition, hits mostly inhibitors | 0.63% of 310,000 active; calls by dose curve; tested in A549 cells; note: nearly all actives have a fitted effect of over 35% in size
Starred values were filed as active, the others as inactive; [ ] = remark or other dose. Unless noted, calls come from the whole dose curve; as a rule, active = well fitted curve in the direction sought with a large enough effect; inconclusive = small, poorly fitted or top-dose-only effect, or another doubt; inactive = no such curve, though single readings can be large; an effect the other way counts as inactive or inconclusive. Unless noted, % is set by controls: 0 for no effect and ±100 for the full control effect; potency is the fitted concentration of half-maximal effect.

Results for Cc1ccnc2nc(C(=O)Nc3ccc4c(c3)OCO4)nn12 ?
AMA1 RON2 block: -6.6%; RE007 growth inh: -10.3%; TbPYK inhibitor: -20.7%; LmPK inhibitor: 15.8µM*; Vaccinia Venus: -3.0%; Vaccinia mCherry: -17.3%

How did O=[N+]([O-])c1ccc(Nc2ccccc2)c2nonc12 do in these assays?
AMA1 RON2 block: inconclusive; TbPYK inhibitor: -4.0%; LmPK inhibitor: -11.8%; Vaccinia Venus: -24.9%; Vaccinia mCherry: -29.4%

How did Cc1ccc(N2C(=O)C3C4C=CC(CNC(=S)Nc5cccc(Cl)c5)(O4)C3C2=O)cc1 (centres undefined) do in these assays?
AMA1 RON2 block: -0.3%; RE007 growth inh: 10µM*; TbPYK inhibitor: -4.2%; LmPK inhibitor: 1.9%; Vaccinia Venus: -11.9%; Vaccinia mCherry: inactive

What do the screens show for `CCOc1ccc(C(NC(=O)CC)c2c(O)ccc3ccccc23)cc1` (centres undefined)?
AMA1 RON2 block: -3.0%; RE007 growth inh: -5.7%; TbPYK inhibitor: 1.7%; LmPK inhibitor: 0.6%

What do the screens show for `Nc1ncn(C2C[C@H](O)[C@@H](CO)O2)c(=O)n1` (some centres undefined)?
TbPYK inhibitor: -10.0%

How did O=C(NCc1ccccc1Cl)c1cccc2c1C(=O)c1ccc(-c3ccc(OC(F)(F)F)cc3)cc1S2(=O)=O do in these assays?
AMA1 RON2 block: -3.9%; RE007 growth inh: 14.2%; TbPYK inhibitor: 3.5%; Vaccinia Venus: 10µM*; Vaccinia mCherry: inconclusive

What do the screens show for `COc1ccc(C(NC(=O)C(C)C)c2ccc3cccnc3c2O)cc1` (centres undefined)?
AMA1 RON2 block: 7.6%; RE007 growth inh: inconclusive; TbPYK inhibitor: -6.4%; LmPK inhibitor: 0.2%; Vaccinia Venus: inconclusive; Vaccinia mCherry: 4.47µM*

How did CSc1nnc(CNC(=O)/C=C/c2ccccc2Cl)n1-c1ccc(F)cc1 do in these assays?
Vaccinia Venus: 0.0%; Vaccinia mCherry: inactive

What do the screens show for `Cc1ccc(N(CC(=O)N2CCN(c3cc(C)ccc3C)CC2)S(=O)(=O)c2c(C)nn(C)c2C)cc1`?
TbPYK inhibitor: -3.1%; Vaccinia Venus: -24.7%; Vaccinia mCherry: -25.3%

How did COc1ccc(NC(=O)/C(Cl)=C(/Cl)S(=O)Cc2ccccc2)cn1 (centres undefined) do in these assays?
AMA1 RON2 block: 0.9%; RE007 growth inh: 44.7µM*; TbPYK inhibitor: -5.0%; LmPK inhibitor: 2.4%; Vaccinia Venus: 8.91µM*; Vaccinia mCherry: 7.08µM*

How did NS(=O)(=O)c1ccc(CCNC(=O)c2cccc3ccccc23)cc1 do in these assays?
AMA1 RON2 block: 41.7%; RE007 growth inh: 6.2%; TbPYK inhibitor: 2.0%; LmPK inhibitor: -5.3%; Vaccinia Venus: -10.2%; Vaccinia mCherry: -3.6%

Results for Cc1ccc(C(=O)N/N=C/c2ccc([N+](=O)[O-])s2)cc1 ?
AMA1 RON2 block: -23.7%; RE007 growth inh: -7.9%; TbPYK inhibitor: 0.5%; LmPK inhibitor: 3.2%; Vaccinia Venus: inconclusive; Vaccinia mCherry: -11.8%[1.46 µM]

How did CNc1nc(NCc2ccc(N(C)C)cc2)c2sccc2n1 do in these assays?
AMA1 RON2 block: 20µM*; RE007 growth inh: inconclusive; TbPYK inhibitor: -4.2%; Vaccinia Venus: -17.8%; Vaccinia mCherry: -3.0%

Results for O=c1c(-c2ccccc2)n[nH]c2ccccc12 ?
AMA1 RON2 block: 2.4%; RE007 growth inh: -24.8%; TbPYK inhibitor: -2.5%; LmPK inhibitor: -13.5%; Vaccinia Venus: -2.8%

What do the screens show for `CCN(CC)c1ccc(/C=N/NC(=O)c2ccco2)c(O)c1`?
AMA1 RON2 block: 99.8%; RE007 growth inh: inconclusive; TbPYK inhibitor: 0.8%; LmPK inhibitor: -15.0%

How did COc1ccccc1/C=N/NC(=O)c1c(-c2ccccc2)noc1C do in these assays?
AMA1 RON2 block: 9.2%; RE007 growth inh: -10.5%; TbPYK inhibitor: 7.8%; LmPK inhibitor: 1.1%; Vaccinia Venus: -15.5%; Vaccinia mCherry: -1.2%

Results for COc1cc(-c2nnc(NC(=O)CCS(=O)(=O)c3ccccc3)o2)cc(OC)c1OC ?
AMA1 RON2 block: 53.2%; RE007 growth inh: 1.8%; TbPYK inhibitor: 6.1%; Vaccinia Venus: 5.62µM*; Vaccinia mCherry: 3.55µM*

How did Cc1cccc(N=C2c3cc([N+](=O)[O-])ccc3-c3c2cc([N+](=O)[O-])cc3[N+](=O)[O-])c1 do in these assays?
AMA1 RON2 block: inconclusive; RE007 growth inh: 22.4µM*; TbPYK inhibitor: -0.5%; Vaccinia Venus: -20.7%; Vaccinia mCherry: -20.7%

Results for CCOC(=O)CC(=O)CSc1nc2ccc(C)cc2cc1C#N ?
AMA1 RON2 block: 23.9%; RE007 growth inh: -11.0%; TbPYK inhibitor: inconclusive; LmPK inhibitor: 20µM*; Vaccinia Venus: -2.9%; Vaccinia mCherry: -18.5%

Results for O=c1[nH]cc(F)c(=O)[nH]1 ?
AMA1 RON2 block: 12.1%; RE007 growth inh: inconclusive; TbPYK inhibitor: -2.3%; LmPK inhibitor: -3.7%; Vaccinia Venus: -28.4%; Vaccinia mCherry: 5.62µM*

Results for COc1cccc(C(=O)N(Cc2cc3cc4c(cc3nc2N(C)C)OCO4)CC2CCCO2)c1 (centres undefined) ?
Vaccinia Venus: 3.4%; Vaccinia mCherry: 8.4%

How did OCCNc1ncnc2c1c(-c1ccccc1)c(-c1ccccc1)n2Cc1ccco1 do in these assays?
AMA1 RON2 block: -14.5%; RE007 growth inh: 22.8%; TbPYK inhibitor: -4.6%; LmPK inhibitor: 2.3%; Vaccinia Venus: -1.0%; Vaccinia mCherry: 0.6%

Results for c1ccc2[nH]c(-c3ccc4c(c3)OCO4)nc2c1 ?
AMA1 RON2 block: -14.0%; RE007 growth inh: 39.8µM*; TbPYK inhibitor: inconclusive; Vaccinia Venus: -15.8%; Vaccinia mCherry: 10.5%

Results for Cc1ccc(NCC(=O)N/N=C\c2ccc([N+](=O)[O-])o2)cc1 ?
AMA1 RON2 block: inconclusive; RE007 growth inh: -16.0%; TbPYK inhibitor: -3.7%; LmPK inhibitor: 5.1%; Vaccinia Venus: inconclusive; Vaccinia mCherry: 11.2µM*

How did O=c1cnnc(N/N=C/c2ccccn2)[nH]1 do in these assays?
AMA1 RON2 block: -4.3%; RE007 growth inh: -18.2%; TbPYK inhibitor: -17.4%; LmPK inhibitor: -1.7%; Vaccinia Venus: -19.8%; Vaccinia mCherry: 2.24µM*

What do the screens show for `CC(C)(C)c1ccc(O)c(N=Cc2cc3c(cc2[N+](=O)[O-])OCO3)c1`?
AMA1 RON2 block: 56.6%; RE007 growth inh: 8.9%; TbPYK inhibitor: inconclusive; LmPK inhibitor: 1.58µM*; Vaccinia Venus: -14.4%; Vaccinia mCherry: -5.7%

Results for CCC1CN(CCNC(=O)c2ccnc(Cl)c2)Cc2cc(OC)ccc2O1 (centres undefined) ?
Vaccinia Venus: -4.0%; Vaccinia mCherry: -6.5%
